Experimental data from PubChem BioAssay.
Active and inactive are the calls of the source. Unless noted, no rule for the calls is given here.

How the values were obtained:
[1] = compound effects on lung adenocarcinoma cell viability – A549, calcein-AM fluorescence, 48 h, basal, profiling panel (AID 1162); conditions: higher = more signal; also: test concentration not given here
[2] = compound effects on differentiated 3T3-L1 adipocyte viability – cell-based, 3T3-L1 adipocytes, calcein-AM fluorescence, 48 h, basal, profiling panel (AID 1163); conditions: 3T3-L1 adipocytes viability, higher = more signal; also: test concentration not given here
[3] = compound effects on hepatocellular carcinoma cell viability – HepG2, calcein-AM fluorescence, 48 h, basal, profiling panel (AID 1164); conditions: higher = more signal; also: test concentration not given here
[4] = compound effects on multiple myeloma cell viability – MM1S, calcein-AM fluorescence, 48 h, basal, profiling panel (AID 1165); conditions: higher = more signal; also: test concentration not given here
[5] = calcein-AM signal in unstimulated myeloma cells – cell-based, calcein-AM fluorescence, 48 h, PK04 Diversity Set, profiling panel (AID 1166); conditions: RPMI8226 myeloma viability, higher = more signal;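 also: cells grown under basal conditions without added stimulus; test concentration not given here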
[6] = JC-1 mitochondrial signal, unstimulated HepG2 cells – cell-based, JC-1 fluorescence, 24 h, 100 nL compound, profiling panel (AID 1167); conditions: HepG2 mitochondrial potential, higher = more signal; also: test concentration not given here
[7] = JC-1 mitochondrial signal, unstimulated adipocytes – cell-based, JC-1 fluorescence, 3T3-L1 adipocytes, 24 h, 100 nL compound, profiling panel (AID 1168); conditions: JC-1 mitochondrial fluorescence, higher = more signal, called active from +8 up or from −8 down; also: test concentration not given here
[8] = JC-1 mitochondrial signal, unstimulated myeloma cells – cell-based, JC-1 fluorescence, RPMI8226, 24 h, 100 nL compound, profiling panel (AID 1169); conditions: JC-1 mitochondrial potential fluorescence, higher = more signal; also: test concentration not given here
[9] = JC-1 mitochondrial signal, unstimulated MM1S myeloma – cell-based, JC-1 fluorescence, 24 h, 100 nL compound, profiling panel (AID 1170); conditions: MM1S mitochondrial potential, higher = more signal; also: test concentration not given here
[10] = resazurin metabolic signal in A549 cells – cell-based, resazurin fluorescence, 24 h, PK04 Diversity Set, profiling panel (AID 1171); conditions: A549 viability, higher = more signal, called active from +8 up or from −8 down; also: test concentration not given here
[11] = resazurin metabolic signal in HepG2 cells – cell-based, resazurin fluorescence, 24 h, PK04 Diversity Set, profiling panel (AID 1172); conditions: HepG2 viability, higher = more signal; also: test concentration not given here
[12] = budding yeast growth changes without added modifier – OD600, strain BY4716, 24 h, basal condition, primary screen (AID 1173); conditions: S. cerevisiae BY4716 growth, OD600, 24 h; higher = more signal, called active from +8 up or from −8 down
[13] = viability profiling in MM1S myeloma cells – cell-based, resazurin fluorescence, basal, 24 h, PK04 Diversity Set, profiling panel (AID 1174); conditions: higher = more signal, called active from +8 up or from −8 down; also: test concentration not given here
[14] = molecular target: Dihydroorotate dehydrogenase (quinone), mitochondrial (Plasmodium falciparum (isolate 3D7)) (UniProt Q08210); assay: inhibition of P. falciparum DHODH – biochemical, C-terminal His tag, absorbance 600 nm, primary screen (AID 1175); conditions: PfDHODH enzyme, DCIP absorbance 600 nm; higher = more signal, called active from +8 up or from −8 down;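 also: recombinant parasite enzyme with a five histidine tag at its C terminus; test concentration not given here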
[15] = inhibition of PAO1 biofilm formation – strain PAO1, LB-PBS medium, absorbance 600 nm, primary screen (AID 1176); also: test concentration not given here; conditions: P. aeruginosa PAO1 growth/biofilm, A600, 12 h; higher = more signal
[16] = growth modulation of vineyard yeast isolate – strain RM11-1a, OD600, basal, 24 h, primary screen (AID 1177);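 also: cultures grown under basal conditions with no added stressor; test concentration not given here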; conditions: S. cerevisiae RM11-1a growth, OD600, 24 h; higher = more signal, called active from +8 up or from −8 down
[17] = growth of efflux-deficient E. coli DRC39 – strain DRC39, OD650, 24 h, E. coli filamentation inducers, primary screen (AID 1178);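 also: growth measured as culture turbidity by optical density at 650 nm; test concentration not given here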; conditions: E. coli DRC39 acrAB, higher = more signal, called active from +8 up or from −8 down
[18] = growth of efflux-deficient E. coli DRC39 – strain DRC39, OD650, 48 h, E. coli filamentation inducers, primary screen (AID 1179);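 also: screen aims at cell division blockers that make cells filament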; conditions: E. coli DRC39 delta-acrAB growth, higher = more signal, called active from +8 up or from −8 down
[19] = viability profiling in RPMI8226 myeloma cells – cell-based, resazurin fluorescence, basal, 24 h, PK04 Diversity Set, profiling panel (AID 1180); conditions: higher = more signal;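 also: RPMI8826 multiple myeloma cell line at 5000 cells per well; test concentration not given here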
[20] = molecular target: E3 ubiquitin-protein ligase XIAP (Homo sapiens) (UniProt P98170); assay: small molecules binding XIAP protein – biophysical, small-molecule microarray, fluorescence 635 nm, primary screen (AID 1181); conditions: higher = more signal;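 also: score merges 667 nm emission and signal to noise over triplicate slides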
Sequence of E3 ubiquitin-protein ligase XIAP (Homo sapiens) (P98170 whole entry, looked up): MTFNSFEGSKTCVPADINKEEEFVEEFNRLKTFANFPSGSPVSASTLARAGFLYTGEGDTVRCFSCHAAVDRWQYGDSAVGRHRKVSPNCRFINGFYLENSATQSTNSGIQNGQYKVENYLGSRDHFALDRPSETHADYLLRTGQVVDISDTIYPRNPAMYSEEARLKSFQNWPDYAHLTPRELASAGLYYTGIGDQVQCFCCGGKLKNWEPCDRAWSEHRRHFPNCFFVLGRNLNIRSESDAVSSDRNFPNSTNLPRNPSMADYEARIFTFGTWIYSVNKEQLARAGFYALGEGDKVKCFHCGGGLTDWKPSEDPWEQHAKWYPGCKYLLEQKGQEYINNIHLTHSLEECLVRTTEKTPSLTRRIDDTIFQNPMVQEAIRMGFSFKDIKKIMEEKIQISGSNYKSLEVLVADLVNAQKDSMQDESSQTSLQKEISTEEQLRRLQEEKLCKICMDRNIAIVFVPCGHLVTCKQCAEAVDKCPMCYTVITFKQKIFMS

Sequence of Dihydroorotate dehydrogenase (quinone), mitochondrial (Plasmodium falciparum (isolate 3D7)) (Q08210 whole entry, looked up): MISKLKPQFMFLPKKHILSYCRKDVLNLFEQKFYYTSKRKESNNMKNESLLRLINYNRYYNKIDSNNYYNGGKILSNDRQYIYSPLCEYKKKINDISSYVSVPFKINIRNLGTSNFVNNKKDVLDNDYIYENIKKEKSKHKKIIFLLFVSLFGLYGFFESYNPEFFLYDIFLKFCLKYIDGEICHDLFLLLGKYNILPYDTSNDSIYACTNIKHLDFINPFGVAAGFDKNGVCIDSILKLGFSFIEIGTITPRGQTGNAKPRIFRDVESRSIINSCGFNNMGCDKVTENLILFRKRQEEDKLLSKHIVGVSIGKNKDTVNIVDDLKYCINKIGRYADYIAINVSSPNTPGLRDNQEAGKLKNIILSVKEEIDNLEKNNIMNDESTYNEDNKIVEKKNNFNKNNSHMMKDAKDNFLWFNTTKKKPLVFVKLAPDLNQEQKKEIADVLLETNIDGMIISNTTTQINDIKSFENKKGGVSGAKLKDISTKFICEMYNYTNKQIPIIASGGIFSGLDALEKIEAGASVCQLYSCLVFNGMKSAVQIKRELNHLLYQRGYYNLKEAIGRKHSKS

SMILES | z-score [1] | z-score [2] | z-score [3] | z-score [4] | z-score [5] | z-score [6] | z-score [7] | z-score [8] | z-score [9] | z-score [10] | z-score [11] | z-score [12] | z-score [13] | composite z-score [14] | z-score [15] | z-score [16] | z-score [17] | z-score [18] | z-score [19] | composite z-score [20]
COC(=O)CC=C[C@@H](C)[C@@H]1C=C[C@H](O)[C@@H](CO)O1 | -0.864 | -1.02 | -0.008 | 0.667 | -0.932 | 0.295 | -0.875 (inactive) | -0.229 | -0.433 | -0.554 (inactive) | -0.118 | 0.626 (inactive) | -3.24 (inactive) | 0.35 (inactive) | 0.274 (inactive) | 0.86 (inactive) | 0.439 (inactive) | 0.483 (inactive) | -1.28 | 0.0727
C#CCCCON=C1C[C@@H](O)[C@@H](O)[C@@H]2[C@@H]3C(=O)N(CCC(=O)OCC)C(=O)[C@@H]3CC[C@H]12 | 0.278 | 0.73 | 0.249 | -0.0993 | 0.111 | 0.0972 | -0.367 (inactive) | 0.0174 | -1.36 | -1.11 (inactive) | -1.1 | -4.65 (inactive) | -0.307 (inactive) | -0.937 (inactive) | -0.191 (inactive) | -1.71 (inactive) | 0.0851 (inactive) | 0.1 (inactive) | -0.192 | -0.232
C[C@@H](c1ccccc1)N1C(=O)[C@H]2[C@H]3[C@H](O)[C@H](O)CC(=NOCc4ccccc4)[C@H]3CC[C@H]2C1=O | 0.654 | -0.602 | -0.159 | 0.503 | 0.13 | 0.879 | 0.925 (inactive) | 0.00496 | -1.55 | -0.428 (inactive) | -0.137 | -0.18 (inactive) | -1.03 (inactive) | -0.964 (inactive) | -0.179 (inactive) | 0.783 (inactive) | 0.273 (inactive) | 1.12 (inactive) | 0.76 | -0.184
COC(=O)CC=C[C@@H](C)[C@@H](C=NOC[C@@H](O)[C@H]1O[C@@H]2OC(C)(C)O[C@@H]2[C@H]1O)NS(=O)(=O)c1ccc(C)cc1 | -0.234 | 0.531 | 0.104 | -1.57 | -0.34 | 0.153 | 0.158 (inactive) | -0.15 | -0.488 | -0.854 (inactive) | -0.687 | 0.185 (inactive) | -0.502 (inactive) | -0.241 (inactive) | 0.453 (inactive) | 0.0095 (inactive) | -0.336 (inactive) | 0.447 (inactive) | -0.609 | -0.0445
CCOC(=O)[C@H](CC(C)C)NC(=O)CCC1CC(OC(=O)NCCc2ccc(F)cc2)CC2(CCCC(COC(=O)NCC(c3ccccc3)c3ccccc3)O2)O1 (stereo not given in full) | 0.0775 | 0.0775 | -0.912 | -0.325 | 0.497 | -0.898 | -0.516 (inactive) | 0.872 | -0.019 | 0.171 (inactive) | 0.184 | -0.227 (inactive) | -0.345 (inactive) | 0.0649 (inactive) | 0.013 (inactive) | 0.126 (inactive) | 0.113 (inactive) | -1.1 (inactive) | 0.465 | -0.0994
CC(C)=CCCC(C)=CCON=C1C[C@@H](O)[C@@H](O)[C@@H]2[C@@H]3C(=O)N(c4cccc(Oc5ccccc5)c4)C(=O)[C@@H]3CC[C@@H]12 | -1.19 | 0.18 | -0.795 | -2.22 | -3.96 | -1.26 | 0.641 (inactive) | -0.805 | 0.251 | 0.919 (inactive) | 0.171 | -1.86 (inactive) | 0.815 (inactive) | -2.48 (inactive) | 0.0001 (inactive) | -0.556 (inactive) | 0.615 (inactive) | -0.923 (inactive) | -0.198 | 0.0368
CCOC(=O)[C@H](Cc1ccccc1)NC(=O)CCC1CC(OC(=O)NCCc2ccc(F)cc2)CC2(CCCC(COC(=O)NCCOC)O2)O1 (stereo not given in full) | -0.153 | -0.41 | -0.981 | -3.38 | -1.7 | 0.0204 | 0.872 (inactive) | -0.326 | -1.48 | 0.042 (inactive) | -0.154 | -0.664 (inactive) | -0.195 (inactive) | -1.47 (inactive) | 0.487 (inactive) | 0.128 (inactive) | 1.21 (inactive) | 0.195 (inactive) | 0.673 | -0.242
CCOC(=O)NN=C1C[C@@H](O)[C@@H](O)[C@@H]2[C@@H]3C(=O)N(Cc4ccccc4)C(=O)[C@@H]3CC[C@H]12 | 0.29 | 0.114 | -1.05 | 0.976 | -2 | 0.366 | 0.42 (inactive) | 0.334 | -0.68 | 0.939 (inactive) | 1.16 | -0.892 (inactive) | 1.41 (inactive) | -0.451 (inactive) | 0.483 (inactive) | -1.1 (inactive) | -0.077 (inactive) | 0.495 (inactive) | 1.89 | -0.27
C=CC[C@@H]1C=C[C@H](ON=C(C)CCN2CCc3nc(-c4ccccc4)c(-c4ccccc4)cc3C2)[C@@H](CO)O1 | 2.2 | 0.114 | 2.31 | -2.36 | -0.141 | 3.86 | -1.91 (inactive) | 0.518 | -1.17 | 0.548 (inactive) | -0.244 | -1.96 (inactive) | -2.02 (inactive) | -0.126 (inactive) | 0.0767 (inactive) | 0.124 (inactive) | 0.921 (inactive) | 0.392 (inactive) | 0.365 | -0.12
C[C@@H]1CC[C@H]2C(=O)O[C@@H](COc3ccc(C(C)(C)C)cc3)CN2[C@@H]1c1ccc(Br)cc1 | 0.373 | 1.03 | 0.843 | -2.33 | -0.391 | -1.05 | -0.391 (inactive) | -0.509 | 0.291 | 1.99 (inactive) | 0.937 | -0.752 (inactive) | 0.23 (inactive) | -0.184 (inactive) | -0.291 (inactive) | -0.176 (inactive) | 0.095 (inactive) | 0.408 (inactive) | 1.06 | 0.072
COc1ccc(O[C@H]2C=C[C@@H](c3ccccc3)O[C@@H]2CON=C(C)CCC(=O)OC[C@H]2O[C@H](c3ccccc3)C=C[C@@H]2Oc2ccc(OC)cc2)cc1 | -0.094 | -0.603 | -0.144 | -1.44 | -0.31 | 1.08 | 0.244 (inactive) | 0.534 | -0.492 | 0.305 (inactive) | 0.319 | 0.917 (inactive) | 0.427 (inactive) | -0.497 (inactive) | -0.868 (inactive) | 1.26 (inactive) | 0.277 (inactive) | 0.434 (inactive) | 0.476 | -0.195
C[C@H]1Cc2c(COc3ccccc3)nc3c(c2CO1)CN(CCOc1ccccc1)CC3 | 1.05 | 0.175 | 0.93 | -0.125 | -0.517 | 2.33 | 0.678 (inactive) | -0.041 | 0.184 | -0.0515 (inactive) | -0.503 | -3.09 (inactive) | 0.598 (inactive) | -0.555 (inactive) | 1.69 (inactive) | -0.466 (inactive) | 1.52 (inactive) | 0.996 (inactive) | 0.961 | -0.0767
CC(C)CON=C1C[C@@H](O)[C@@H](O)[C@@H]2[C@@H]3C(=O)N(Cc4ccc5c(c4)OCO5)C(=O)[C@@H]3CC[C@H]12 | -0.223 | -0.503 | -0.479 | 0.119 | -1.15 | 0.174 | -0.589 (inactive) | 0.704 | -0.146 | 0.56 (inactive) | 0.259 | 0.151 (inactive) | -0.146 (inactive) | 0.834 (inactive) | -0.626 (inactive) | 0.812 (inactive) | 0.0036 (inactive) | -0.0961 (inactive) | -0.0651 | -0.184
